Experimental data published in PubChem BioAssay AID485395 (ICCB-Longwood Screening Facility, Harvard Medical School, 2010).
About 55 (0.05%) of roughly 120,000 compounds were called active. Cut-off read from the data, not from the text of the source: active = inhibition above about 25% (passing the limit was not always enough); inactive = the rest. Only a selection was taken, and actives are over-represented in it overall.

test system: replicative DNA helicase (DnaC/DnaB), Staphylococcus aureus; assay: inhibitors of S. aureus replicative helicase, primary screen, biochemical, fluorescence unwinding readout (AID 485395);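 note: 0% = mean of negative control wells and 100% = mean of positive control wells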; details: purified S. aureus helicase, fluorescence unwinding assay; active compounds read high; concentration not given here

inhibition, inactive:
CC(Sc1nncn1C)C(=O)NCCC1=CCCCC1 (stereo unspecified) 9%
Cc1[nH]n(-c2ccccc2)c(=O)c1CCC#N -6%
CCOC(=O)c1c2c(n(-c3ccccc3)c1N)OC(=N)C(C#N)C2c1ccc(Br)cc1 (stereo unspecified) -19%
COc1cc(C)c2c(=O)c(-c3csc(C)n3)coc2c1 -19%
O=C(O)c1cccc(N2C(=O)/C(=C\c3ccc4c(c3)OCO4)SC2=S)c1 15%
Clc1cccc2c(N3CCN(Cc4ccccc4)CC3)cnnc12 17%
COc1ccccc1N=Cc1c(O)n(-c2ccccc2OC)c(=O)[nH]c1=O 8%
Cc1nc(Nc2nc3ccccc3o2)ncc1C(=O)Nc1ccccc1 24%
OCc1nc2ccccc2n1CC1CC1(Cl)Cl (stereo unspecified) -17%
CCOc1ccc(-n2c(CSc3nc(C)cc(C)n3)nnc2SC)cc1 27%
O=C(NCc1ccccc1)N1CCC(CN2CCCCC2)CC1 4%
Cc1occc1-c1nnc(SCc2ccc(C(C)(C)C)cc2)n1N -3%
CC(C)Cc1nnc(N)s1 5%
CCOCc1c[nH]c(=O)[nH]c1=O 4%
CCCc1nnc(SCC(=O)N2CCCC2)n1CCOC 3%
Cc1cc(=O)n(-c2cccc(C(F)(F)F)c2)[nH]1 -1%
Cn1c(-c2ccco2)nn(C2CC(=O)C3OCC2O3)c1=S (stereo unspecified) -1%
CC(C)c1ccccc1N=Cc1ccc2c(c1)OCO2 -15%
COc1ccccc1/C=C1\SC(=O)N(c2ccccc2)C1=O -8%
COc1ccc(/C=C2\Oc3cc(OC(=O)c4ccc(F)cc4)ccc3C2=O)cc1 5%
O=C(OC1CSC1)c1cccs1 -1%
CCn1c(CNC(=O)c2ccncc2)cc2ccccc21 7%
CC(=O)Nc1ncc(Cc2ccc(C)cc2)s1 7%
Cc1cc(C)c2nc(-c3ccco3)cc(C(=O)O)c2c1 5%
NC(=O)C12CC3CC(CC(Cl)(C3)C1)C2 -9%
CCOc1nc(NC(=O)NC(=O)c2cccs2)nc(-c2ccccc2)n1 11%
CC(C)NC(=O)CCc1c[nH]c2ccccc12 13%
COc1cccc(C2NC(=O)NC(C)=C2C(=O)c2ccccc2)c1 (stereo unspecified) -13%
CN(C)c1ccc(NC(=O)CSc2nnc(C3CC3)n2N)cc1 -15%
COCc1cc(C)nc(SCC(=O)NC2C3CC4CC(C3)CC2C4)c1C#N (stereo unspecified) 1%
CCCn1c(NC(=O)CCCc2nc3ccccc3c(=O)[nH]2)nc2ccccc21 6%
CC1(C)CCCC2=C1CC1C(=O)N(CCC[N+](C)(C)C)C(=O)C1C2 (stereo unspecified) 6%
CCSc1nnc(SCC(=O)c2ccc(OC)cc2OC)s1 -4%
CC1CC(C)CN(C(=O)c2ccc3c(c2)N(C)C(=O)/C(=C/c2cccc(Cl)c2)S3)C1 (stereo unspecified) -10%
COc1ccc(N2CCN(c3nc(N)c4c(N)nc5c(c4c3C#N)CC(=O)N5C)CC2)cc1 9%
Cn1cc(SC(=N)N)c2ccccc21 -12%
Cc1nn(Cc2ccc(Cl)cc2)c(C)c1NC(=O)COCc1cc(-c2cccs2)on1 -15%
COc1cc(OC)c(OC)cc1CN1CCN(c2ccccc2F)CC1 10%
CC(C)C(NC(=O)c1ccco1)C(=O)N1CCC(Cc2ccccc2)CC1 (stereo unspecified) -7%
O=C(CN1CCC(c2nc(-c3ccncc3)n[nH]2)CC1)N1CCN(c2ccccc2F)CC1 -6%
CC1Nc2ccc(C(=O)N3CCC4(CC3)OCCO4)cc2NC1=O (stereo unspecified) 34%
Cc1noc(N)c1C(=O)OCc1ccc(COC(=O)c2c(C)noc2N)cc1 -28%
COc1ccc(C(=O)CSC2=C(C#N)C(C)(C)C(C#N)=C(N)N2)cc1 -9%
Cc1c(/C=N/NC(N)=S)c2ccccc2n1C -2%
O=S1(=O)CC=C(S(=O)(=O)c2ccccc2)C1 2%
CC1CC(=O)Nc2ccccc2N1C(=O)CSc1ccc2c(c1)OCCCO2 (stereo unspecified) 15%
CCOC(=O)c1c(CN2CCN(CC#N)CC2)n(-c2ccccc2)c2ccc(O)cc12 -1%
COc1ccc(-n2nc(C(=O)NCC(=O)N3CCOCC3)c3ccccc3c2=O)cc1 -25%
O=C(NC(c1ccccc1)c1ccccc1)C1COC2C=CC=CC2O1 (stereo unspecified) 5%
O=C1CCCc2c1cnn2-c1ccccc1 -10%
COCCN1Cc2cccc(C(=O)NCc3ccco3)c2C1=O -9%
CC1=C(C(=O)NCCC(C)C)C2(CCC(C)CC2)OC1=O (stereo unspecified) 1%
Cc1cccc(NC(=O)CNC(=O)c2ccc3c(=O)[nH]c(CN4CCOCC4)nc3c2)c1C 5%
COc1ccc(/C=C/C(=O)CC(=O)c2ccccc2O)cc1 -17%
COc1nc(-c2ccccc2)ccc1-c1noc(C(C)C)n1 2%
NC(=O)Cn1c(=O)n(Cc2ccco2)c(=O)c2ccccc21 16%
CC(C)Cn1c(SCC(=O)Nc2ccccc2)nc2ccccc21 14%
COc1ccc(C(=O)n2c(SC)nc3ccccc32)cc1OC -17%
CCNC(=O)C1CCN(c2ncnc3c2nc2n3CCCCC2)CC1 -22%
CC(C)CCSc1nc2ccccc2n1CN1CCN(S(=O)(=O)c2ccc(Cl)cc2)CC1 3%
O=C1NC(c2ccccn2)Nc2sc3c(c21)CCCC3 (stereo unspecified) 9%
Cc1ccc(SCc2nnc(-c3c(-c4ccccc4)noc3C)o2)cc1C -11%
CC1CCCCN1S(=O)(=O)c1ccc(I)cc1 (stereo unspecified) 17%
COc1cccc(N=Nc2c(O)[nH]c(=O)[nH]c2=O)c1 7%
N#CNc1nc2ccccc2nc1Cl 2%
O=C(COC(=O)c1ccc(N2CCCC2=O)cc1)c1ccc(OC(F)F)cc1 -5%
